# According to PubChem BioAssay (NCATS):
# Records with an inconclusive call do not appear. The source made the active and inactive calls. Unless noted, the call rests on the fitted dose curve; in most records, active means well fitted curve in the direction sought with a large enough effect; inconclusive means small, poorly fitted or top-dose-only effect, or another doubt; inactive means no such curve, though single readings can be large; an effect the other way counts as inactive or inconclusive.
# Columns and labels:
# [1] = Quantitative High-Throughput drug screen in 47 multiple myeloma cell lines against the NCATS MIPE library collection: VP6_DJ cell viability assay (AID 1919867); further: nearly all actives have a fitted effect of over 40% in size; further: potency means the concentration at half of the fitted maximal effect
# Outline: (§1)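 Readout: median RLU from CellTiter-Glo after 5 min at room temperature. Preceding step was 48 h drug treatment of 500 cells/well at 37 °C, 5% CO2, with DMSO-only and media-only control wells.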
# [2] = Quantitative High-Throughput drug screen in 47 multiple myeloma cell lines against the NCATS MIPE library collection: UTMC2_PLB cell viability assay (AID 1919868); settings: CellTiter-Glo ATP luminescence, 48 h; viability (% of DMSO control): at 45.8 µM (top of the series) unless noted; further: potency means the concentration at half of the fitted maximal effect; nearly all actives have a fitted effect of over 55% in size
# Outline: as §1
# [3] = Quantitative High-Throughput drug screen in 47 multiple myeloma cell lines against the NCATS MIPE library collection: PCM6_Riken cell viability assay (AID 1919870); further: nearly all actives have a fitted effect of over 30% in size; further: potency means the concentration at half of the fitted maximal effect
# Outline: as §1
# [4] = Quantitative High-Throughput drug screen in 47 multiple myeloma cell lines against the NCATS MIPE library collection: RPMI8226_ATCC cell viability assay (AID 1919871); further: nearly all actives have a fitted effect of over 30% in size; further: potency means the concentration at half of the fitted maximal effect
# Outline: as §1
# [5] = Quantitative High-Throughput drug screen in 47 multiple myeloma cell lines against the NCATS MIPE library collection: KMS28BM_JCRB cell viability assay (AID 1919874); further: nearly all actives have a fitted effect of over 35% in size; further: potency means the concentration at half of the fitted maximal effect
# Outline: as §1
# [6] = qHTS drug screen for cell cycle checkpoint inhibitors in PARPi-resistant BRCA-mutant ovarian cancer cell lines. (AID 1963452; calls by dose curve); settings: PEO1/OlaR viability, CellTiter-Glo luminescence, 96 h, stronger effect = lower value
# Outline: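 PEO1, PEO4 and PEO1/OlaR ovarian cancer cells, 600 per well, exposed 96 h at 37C to a dilution series. Viability read by CellTiter-Glo luminescence, normalized to DMSO and empty wells; activity summarized as Z-AUC.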
# [7] = Quantitative High-Throughput drug screen in 47 multiple myeloma cell lines against the NCATS MIPE library collection: PE2_PLB cell viability assay (AID 1919869); further: nearly all actives have a fitted effect of over 35% in size; further: potency means the concentration at half of the fitted maximal effect
# Outline: as §1
# [8] = Quantitative High-Throughput drug screen in 47 multiple myeloma cell lines against the NCATS MIPE library collection: OPM2_DSMZ cell viability assay (AID 1919872); further: nearly all actives have a fitted effect of over 30% in size; further: potency means the concentration at half of the fitted maximal effect
# Outline: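 Luminescent ATP measurement with CellTiter-Glo gives viability, scaled between DMSO-only wells (100%) and media-only wells (0%). Cells, 500 per well, faced library compounds for 48 hours at 37C.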
# [9] = Quantitative High-Throughput drug screen in 47 multiple myeloma cell lines against the NCATS MIPE library collection: KMS11_JCRBsus cell viability assay (AID 1919873); further: nearly all actives have a fitted effect of over 50% in size; further: potency means the concentration at half of the fitted maximal effect
# Outline: as §1
# [10] = qHTS for identification of novel therapeutic agents for treatment of microphthalmiaassociated transcription factor (MiT) renal cell carcinoma (RCC) (AID 1963991); settings: CellTiter-Glo, 48 h, stronger effect = lower value
# Outline: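 Curves over 11 concentrations were fitted to CellTiter-Glo luminescence, scaled between empty wells (0%) and DMSO (100%) viability. Cells were UOK109, UOK124 and UOK145 TFE3-fusion RCC lines at 500/well, exposed 48 hours at 37 C.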
# [11] = qHTS profiling for inhibitors of Plasmodium falciparum proliferation (AID 504749);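 further: 0% = DMSO vehicle and full inhibition = artemisinin control; nearly all actives have a fitted effect of over 60% in size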; settings: P. falciparum in erythrocytes, SYBR Green DNA, 72 h, at 28.7 µM (top of the series)
# Outline: (§2)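 Fluorescence of SYBR Green-bound parasite DNA, read at 485/535 nm, served as the growth measure. Infected erythrocytes were cultured with compound 72 h; artemisinin (0.29 uM) and DMSO wells defined the normalization range.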
# [12] = test system: 3D7; test: as above; settings: P. falciparum in erythrocytes, SYBR Green DNA, 72 h; series mostly up to 28.7 µM
# Outline: as §2
# [13] = test system: 7G8; test: as above; settings: P. falciparum in erythrocytes, SYBR Green DNA, 72 h; series mostly up to 28.7 µM
# Outline: as §2
# [14] = test system: AA1029; test: as above; settings: P. falciparum in erythrocytes, SYBR Green DNA, 72 h; series mostly up to 28.7 µM
# Outline: as §2
# [15] = test system: AS120; test: as above; settings: P. falciparum in erythrocytes, SYBR Green DNA, 72 h; series mostly up to 28.7 µM
# Outline: as §2
# [16] = test system: ATS189; test: as above; settings: P. falciparum in erythrocytes, SYBR Green DNA, 72 h; series mostly up to 28.7 µM
# Outline: as §2
# [17] = test system: ATS95; test: as above; settings: P. falciparum in erythrocytes, SYBR Green DNA, 72 h; series mostly up to 28.7 µM
# Outline: as §2
# [18] = test system: C2A; test: as above; settings: P. falciparum in erythrocytes, SYBR Green DNA, 72 h; series mostly up to 28.7 µM
# Outline: as §2
# [19] = test system: CP185; test: as above; settings: P. falciparum in erythrocytes, SYBR Green DNA, 72 h; series mostly up to 28.7 µM
# Outline: as §2
# [20] = test system: CP191; test: as above; settings: P. falciparum in erythrocytes, SYBR Green DNA, 72 h; series mostly up to 28.7 µM
# Outline: as §2
# [21] = measured here: PEO1 parental Z-AUC
# [22] = TFE3-RCC UOK109 viability, measured here: UOK109 Z-AUC
# [23] = TFE3-RCC viability, measured here: UOK124 Z-AUC
# [24] = TFE3-RCC viability, measured here: UOK145 Z-AUC
structure (smiles),measurement,setting,value
O=C(O)C1(Cc2cccc(Nc3nccs3)n2)CCC(Oc2cccc(Cl)c2F)CC1 (configuration not stated),Potency,[1],0.148 µM (active)
same,Potency,[2],0.0372 µM (active)
same,Potency,[3],0.418 µM (active)
same,Potency,[4],inactive
same,Potency,[5],0.332 µM (active)
same,Z-AUC,[6],-0.463 (inactive)
same,Z-AUC,[6]; [21],-1.23
same,Z-AUC,[6]; measured here: PEO4 Z-AUC,-1.84
c1cc(-c2cnn3cc(-c4ccc(OCCN5CCCCC5)cc4)cnc23)ccn1,Potency,[1],3.72 µM (active)
same,Potency,[7],3.32 µM (active)
same,Potency,[3],1.87 µM (active)
same,Potency,[4],16.6 µM (active)
same,Potency,[8],20.9 µM (active)
same,Z-AUC,[6],0.293 (inactive)
same,Z-AUC,[6]; [21],0.413
same,Z-AUC,[6]; measured here: PEO4 Z-AUC,0.377
CC(C)CC(=O)Nc1n[nH]c2c1CN(C(=O)C1CCN(C)CC1)C2(C)C,Potency,[1],1.48 µM (active)
same,Potency,[7],2.09 µM (active)
same,Potency,[3],0.743 µM (active)
same,Potency,[4],4.18 µM (active)
same,Potency,[8],2.35 µM (active)
same,Potency,[9],1.48 µM (active)
same,Potency,[5],2.35 µM (active)
same,Z-AUC,[6],-0.913 (inactive)
same,Z-AUC,[6]; [21],-0.186
same,Z-AUC,[6]; measured here: PEO4 Z-AUC,-0.504
COc1cccc(Nc2c(C(N)=O)cnc3c(C)cc(S(=O)(=O)c4cccc(C(=O)N(C)C)c4)cc23)c1,Potency,[1],inactive
same,Potency,[7],inactive
same,Potency,[3],inactive
same,Potency,[4],inactive
same,Potency,[8],inactive
same,Potency,[9],inactive
same,Potency,[5],inactive
same,Z-AUC,[6],-0.363 (inactive)
same,Z-AUC,[6]; [21],0.84
same,Z-AUC,[6]; measured here: PEO4 Z-AUC,0.84
same,z-score,[10]; [22],1.38
same,z-score,[10]; [23],0.911
same,z-score,[10]; [24],0.957
Nc1ccccc1NC(=O)c1ccc(CNC(=O)OCc2cccnc2)cc1,Potency,[1],0.743 µM (active)
same,Potency,[7],1.66 µM (active)
same,Potency,[3],1.66 µM (active)
same,Potency,[4],3.32 µM (active)
same,Potency,[8],2.09 µM (active)
same,Potency,[9],1.87 µM (active)
same,Potency,[5],1.05 µM (active)
same,Z-AUC,[6],-0.769 (inactive)
same,Z-AUC,[6]; [21],-1.32
same,Z-AUC,[6]; measured here: PEO4 Z-AUC,-1.54
c1ccc2c(CCNc3ccc(Nc4ccncc4)cc3)c[nH]c2c1,Potency,[1],23.5 µM (active)
same,Potency,[7],16.6 µM (active)
same,Potency,[3],20.9 µM (active)
same,Potency,[4],20.9 µM (active)
same,Potency,[8],inactive
same,Potency,[9],14.8 µM (active)
same,Potency,[5],11.8 µM (active)
O=C(O)CO.[NH2-].[NH2-].[Pt+2],Potency,[1],inactive
same,Potency,[7],inactive
same,Potency,[3],inactive
same,Potency,[4],inactive
same,Potency,[8],inactive
same,Potency,[9],inactive
same,Potency,[5],inactive
same,z-score,[10]; [22],0.642
same,z-score,[10]; [23],1.56
same,z-score,[10]; [24],1.18
same,"activity, negative = inhibition",[11]; parasite line A,12% (inactive)
same,"activity, negative = inhibition",[11]; parasite line B,15.6% (inactive)
same,Potency,[12],inactive
same,Potency,[13],inactive
same,Potency,[14],inactive
same,Potency,[15],inactive
same,Potency,[16],inactive
same,Potency,[17],inactive
same,Potency,[18],inactive
same,Potency,[19],inactive
same,Potency,[20],inactive
